# D1 antagonist = blocks dopamine activation of the human D1 receptor | P21728 | HEK293 TREx D1 cells, calcium flux, dopamine EC80; hits give low values | activity change, negative = inhibition, % at 10 µM | 3.2% of 360,000 active | AID 504652; in the data active means activity change below about -30%; further: on the % scale 0 is the no-effect control and ±100 the full control effect
# Target sequence (P21728 whole entry, looked up): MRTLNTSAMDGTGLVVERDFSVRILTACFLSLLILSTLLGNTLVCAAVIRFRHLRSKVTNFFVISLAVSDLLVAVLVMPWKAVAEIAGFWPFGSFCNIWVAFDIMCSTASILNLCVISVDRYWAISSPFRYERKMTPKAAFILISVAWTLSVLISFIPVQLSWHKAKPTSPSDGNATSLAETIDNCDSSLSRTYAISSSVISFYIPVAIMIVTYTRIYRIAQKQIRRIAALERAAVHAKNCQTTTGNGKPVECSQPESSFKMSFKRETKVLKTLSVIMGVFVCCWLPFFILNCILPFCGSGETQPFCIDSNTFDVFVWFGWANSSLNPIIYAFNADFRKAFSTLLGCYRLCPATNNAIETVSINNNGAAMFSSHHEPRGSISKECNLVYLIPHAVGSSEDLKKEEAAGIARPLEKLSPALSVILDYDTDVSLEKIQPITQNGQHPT
#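 HEK293 T-REx cells expressing inducible, force-coupled D1 receptor; no-wash Ca dye, 30–90 min RT. Cmpd → 180 s read at 1 Hz → EC80 DA → 180 s read.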
# TRHR enhancer = allosteric enhancers of human TRH receptor | 0.66% of 360,000 active | TRHR cells, fluo-8 calcium fluorescence, EC20 TRH enhancement | P34981 | enhancement, % at 2 µM; in the data active means enhancement above about 30%; further: 0% is about no effect
#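 TRHR-expressing cells loaded with fluo-8 calcium dye were read kinetically (ex 480/em 530) during compound addition, then stimulated with an EC20 of TRH (10 nM final). Enhancement of the Gq-mediated intracellular calcium response was scored.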
# D1 agonist = agonists of human D1 dopamine receptor. P21728. AID 504660. activation, % at 2 µM. 1% of 360,000 active. HEK293 T-REx D1 cells, calcium flux, agonist mode; further: 0% is about no effect
#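 Agonism was scored from calcium flux recorded over 180 s (1 read/s) after pintool compound addition, following a 10-cycle baseline. Cells were inducible force-coupled HEK293 TREx D1, plated overnight at 30 C and loaded with no-wash calcium dye.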
# D1 PAM = potentiators of human D1 dopamine receptor | P21728 | HEK293 TREx D1 cells, calcium flux, dopamine EC20 potentiation | potentiation, % at 10 µM | 0.036% of 360,000 active; in the data active means potentiation above about 30%; further: 0% is about no effect
# TRHR agonist = agonists of human TRH receptor; P34981; TRHR cells, calcium flux fluo-8, FDSS agonist mode; activation, % at 2 µM; 0.18% of 360,000 active; AID 493084; further: 0% is about no effect
#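 Fluo-8-loaded TRHR cells; 10 s baseline, compound added, kinetic Ca2+ fluorescence read 1/s, agonist mode.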
# * = called active by the depositor; . = no result given. Hits are enriched below; roughly 4.6% of the tested compounds scored in any of these assays. Unless noted, no stated cut-off is given here; in the data, active means activation above about 30%; inactive means the rest.
SMILES,D1 antagonist,TRHR enhancer,D1 agonist,D1 PAM,TRHR agonist
CCc1cccc(C)c1NC(=O)Cn1c(=O)cc(C)c2c(C)nn(-c3cccc(F)c3)c21,8,-8,1,-7,0
Cc1ccc(OCC(=O)N(Cc2ccco2)Cc2ccco2)cc1,-15,2,2,-2,-1
COc1cccc(NC(=O)/C(C#N)=C/c2ccc(-c3ccc(C)cc3)o2)c1,-11,8,110*,7,34*
Cc1cc[n+](CC[n+]2ccc(C)cc2)cc1,6,-5,4,0,-1
Cc1c(-c2ccccc2)nc2ccccc2c1C(=O)Oc1ccc([N+](=O)[O-])cc1,-33*,-4,3,-7,0
CCC(C)c1ccccc1OCCn1ccnc1 (configuration not stated),-34*,-5,7,-5,-1
CCOC(=O)c1cnc2c(C)cc(Cl)cc2c1NCCCN1CCOCC1,-35*,3,4,5,0
O=[N+]([O-])c1ccc(N/N=C/c2c[nH]c3ccccc23)c(S(=O)(=O)Nc2ccc(Cl)cc2)c1,-25,11,45*,-7,16
Cc1cccc(N2CCN(C(=O)C3CCC(CNS(=O)(=O)c4cccs4)CC3)CC2)c1C (configuration not stated),-4,5,-3,-1,0
CCCCSCCCNC(=O)c1cn(C)c2ccc(S(=O)(=O)N3CCCCC3)cc2c1=O,-2,-4,1,-1,0
Cc1ccc2c(C)c(C(=O)Nc3c(C)n(C)n(-c4ccccc4)c3=O)oc2c1C,-37*,3,0,-7,-1
Cc1ccc(CNc2c(C)c(C)nc3nncn23)cc1,-45*,7,6,2,1
CC1=Nc2ccccc2/C1=C\c1nc(-c2ccc(C(F)(F)F)cc2)oc1O,19,-8,79*,-12,25
Cc1cccn2c(=O)c(C=Nc3ccc(Cl)cc3)c(NCCO)nc12,2,7,1,-2,0
CCOc1ccc(S(=O)(=O)N2CCC(C(=O)N3CCCCCC3)CC2)cc1Cl,-40*,-5,9,-8,0
Cc1ccc(Sc2ncnc3onc(C)c23)c(C)c1,.,1,-3,-3,-1
CC(C)CC(=O)NCc1nc2cccnc2n1Cc1ccccc1,10,14,0,-6,0
CCOC(=O)c1ccc(-c2ccc(/C=C(\C#N)C(=O)Nc3c(C)cccc3Cl)o2)cc1,4,3,4,2,1
O=C1C2C(c3cccc(/C=C/c4ccccc4)c3)CC=CC2C(c2ccc3ccccc3c2)N1Cc1ccccc1 (configuration not stated),-42*,-2,5,-2,0
CCNc1nc(Oc2ccc(C(=O)OC)cc2)nc(N(C)C)n1,-31*,4,12,-5,-1
CCc1ccc(NC(=O)c2nc(S(=O)(=O)Cc3ccccc3)ncc2Cl)cc1,-64*,15,4,-13,0
CCCCCC(O)(CCN1CCCCC1)c1ccc(OCC)cc1 (configuration not stated),-2,6,35*,-1,0
NS(=O)(=O)c1cc(C(=O)NC2CCSc3ccccc32)ccc1Cl (configuration not stated),-15,3,1,-5,0
CC(C)(C)C(=O)N1CCN(c2ccc(NC(=O)c3ccc4c(c3)OCCO4)cc2)CC1,-30*,-4,5,-4,1
CCn1nnc2cc(C(=O)Nc3cccc(Cl)c3C)ccc21,-1,-2,2,-3,0
SMILES,D1 antagonist,TRHR enhancer,D1 agonist,D1 PAM,TRHR agonist
CC(=O)Nc1sc2c(c1C#N)CCC(C)C2 (configuration not stated),-13,3,0,3,-1
FC(F)Oc1cccc(NC(=S)N2CCN(c3ccccn3)CC2)c1,-71*,3,7,-9,-1
Cc1ccc(CN(C(=O)c2ccc(C(C)(C)C)cc2)c2ccccn2)o1,-8,5,1,-1,0
CCc1ccccc1NS(=O)(=O)c1ccc2c(c1)C(C)(C)C(=O)N2C,-3,2,3,-5,0
Cc1cc(=O)oc2cc(OCCSCCN3CCCCC3)ccc12,-37*,-1,1,-4,0
Cc1cc(C)cc(NC(=O)Cn2nnc(C(=O)NCc3ccc4c(c3)OCO4)c2N)c1,-32*,4,5,-6,1
COc1ccc(CCNCc2ccccc2N2CCCC2)cc1,10,-5,1,2,-1
Cc1ccc(S(=O)(=O)c2nnn3c2nc(NC2CCCCC2)c2sccc23)cc1C,-39*,24,15,-6,0
O=C(Nc1ccccc1)N1CCN(c2cccc(C(F)(F)F)c2)CC1,-34*,6,27,-8,2
CSc1ccc(S(=O)(=O)NCCOc2ccccc2C)cc1,-31*,-3,9,-7,0
Cc1oc2c(cc(NS(=O)(=O)c3ccc(Cl)cc3)c3ccccc32)c1C(=O)O,4,-4,3,0,1
CC(=O)Nc1cccc(C(=O)OCC(=O)NC(=O)c2ccccc2)c1,-4,10,6,0,0
CCC(C)NS(=O)(=O)c1ccc(NC(=O)c2ccc([N+](=O)[O-])cc2Cl)cc1 (configuration not stated),-31*,-6,4,-4,1
CCNCc1cc(Cl)c(OCc2ccccc2)c(OCC)c1,0,-4,55*,-6,1
C[n+]1ccc(/C=C/c2c[nH]c3ccc(F)cc23)cc1,-4,9,56*,-6,-1
CC(=O)N1CCN(c2ccc(NC(=O)c3ccc4c(c3)OCCO4)cc2)CC1,-27,-1,0,0,0
CC1CCN(CCCCOc2ccccc2-c2ccccc2)CC1,-59*,5,20,-6,1
CC(NCC(O)COc1ccc(Br)cc1)c1ccccc1 (configuration not stated),-14,1,7,-10,2
Fc1ccc(-c2noc3ncnc(NCCCN4CCN(c5ccccc5)CC4)c23)cc1,2,-1,0,-3,-1
CC(C)NC(=O)Cn1c(=O)cnc2ccccc21,-55*,-1,4,-5,0
O=C(Cn1c2ncccc2c(=O)n1-c1ccccc1)Nc1cccc(C(F)(F)F)c1,-7,-9,6,-1,1
Cc1ccc(NC(=O)C2CCN(S(=O)(=O)c3ccc4c(c3)OCCCO4)CC2)nc1,-33*,-2,2,-7,0
COc1ccc([N+](=O)[O-])cc1NC(=O)Nc1cccc(Cl)c1,-41*,-2,5,-3,0

# Compound activity: PubChem, National Center for Advancing Translational Sciences (NCATS)
